Unmarked numbers belong to inactive results. Results filed as inconclusive are left out. Entries that show only a call come without a potency. Calls of active or inactive are those of the source. The call rests on the fitted dose curve; in most records, active means well fitted curve in the direction sought with a large enough effect; inconclusive means small, poorly fitted or top-dose-only effect, or another doubt; inactive means no such curve, though single readings can be large; an effect the other way counts as inactive or inconclusive.
Columns and labels:
[1] = biological target: Glutathione peroxidase 1 (Homo sapiens) (UniProt P07203); experiment: Primary qHTS Assay for Inhibitors of Recombinant Selenoprotein Glutathione Peroxidase 1 (GPX1) (AID 1845191); further: nearly all actives have a fitted effect of over 65% in size
How it was run: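 GPX1 10 nM, GR 100 nM, GSH 1 mM, NADPH 0.5 mM, CHP 0.5 mM (final). 30-min cpd preincubation, RT. Ex340/Em450 read t=0, t=15 min.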

[2] = biological target: Phospholipid hydroperoxide glutathione peroxidase GPX4 (Homo sapiens) (UniProt P36969); experiment: Primary qHTS Assay for Inhibitors of Recombinant Selenoprotein Glutathione Peroxidase 4 (GPX4) (AID 1845192); further: nearly all actives have a fitted effect of over 65% in size; on activity change, negative = inhibition: series mostly up to about 50 µM
How it was run: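 qHTS, GR-coupled: GPX4 200 nM + cpd 30 min RT → GSH 1 mM, NADPH 0.5 mM, GR 100 nM → CHP 0.5 mM start; fluor 340/450 at t0 and t15 min; no-enzyme wells as control.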

[3] = biological target: Luciferin 4-monooxygenase (Photinus pyralis) (UniProt P08659); experiment: Primary firefly luciferase (FLuc) qHTS assay for identification of artifact compounds. (AID 1845220); further: nearly all actives have a fitted effect of over 60% in size; further: potency means the concentration at half of the fitted maximal effect; on activity change, negative = inhibition: series mostly up to about 54 µM
How it was run: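 In this counter-screen for luciferase artifacts, test compounds met substrate (10 uM each luciferin and ATP) before 10 nM enzyme started the reaction. Light output was measured 5 min later.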

[4] = Primary fluorescence-based thiol-reactive (MSTI) qHTS assay for identification of artifact compounds. (AID 1845221);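 further: series mostly up to about 54 µM; thiol-reactive compounds lower the probe fluorescence signal; nearly all actives have a fitted effect of over 65% in size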
How it was run: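 Thiol-reactive compounds detected by quenching of 4 uM MSTI fluorescence (525/598 nm) after 1 h room-temperature dark incubation in PBS pH 7.4, 2% DMSO. qHTS titration; percent inhibition Hill-fitted against Acetyl-MSTI/MSTI controls.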

Sequence of Phospholipid hydroperoxide glutathione peroxidase GPX4 (Homo sapiens) (P36969 whole entry, looked up): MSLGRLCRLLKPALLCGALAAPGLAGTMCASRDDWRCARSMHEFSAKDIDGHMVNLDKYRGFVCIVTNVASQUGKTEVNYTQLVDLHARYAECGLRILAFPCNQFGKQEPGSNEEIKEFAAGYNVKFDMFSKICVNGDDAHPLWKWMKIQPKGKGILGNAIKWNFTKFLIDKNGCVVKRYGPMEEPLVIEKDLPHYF
Sequence of Glutathione peroxidase 1 (Homo sapiens) (P07203 whole entry, looked up): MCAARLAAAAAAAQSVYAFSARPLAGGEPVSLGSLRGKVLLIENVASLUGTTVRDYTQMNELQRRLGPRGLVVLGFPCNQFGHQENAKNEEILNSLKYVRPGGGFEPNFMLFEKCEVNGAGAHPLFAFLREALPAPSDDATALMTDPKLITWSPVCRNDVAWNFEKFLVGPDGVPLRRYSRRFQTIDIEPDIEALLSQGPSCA

| SMILES | Potency [1] | Potency [2] | Potency [3] | activity change, negative = inhibition [3] | outcome [3] | Potency [4] |
| --- | --- | --- | --- | --- | --- | --- |
| C[C@]1(OC(=O)/C=C/c2ccccc2)C[C@@H](O)[C@]2(O)C=CO[C@@H](O[C@@H]3O[C@H](CO)[C@@H](O)[C@H](O)[C@H]3O)[C@@H]21 | inactive | inactive | inactive | – | – | – |
| C[C@]1(O)CC[C@@H]2C(C(=O)O)=CO[C@@H](O[C@@H]3O[C@H](CO)[C@@H](O)[C@H](O)[C@H]3O)[C@@H]21 | inactive | inactive | inactive | – | – | – |
| Cc1c(NC(=O)N2CCOCC2)ccc2c1c1ccccc1n2C(C)C | inactive | inactive | inactive | – | – | – |
| CCC/C=C/C=C/C1CC(O)C(O)C(=O)C1CO (centres undefined) | inactive | inactive | inactive | – | – | – |
| CC1=C2C(=O)C=C(CO)C2[C@H]2OC(=O)[C@H](C)[C@@H]2[C@@H](OC(=O)Cc2ccc(O)cc2)C1 (some centres undefined) | inactive | inactive | inactive | – | – | – |
| Cc1c(O)cc2c(c1O)COC1(O)CCCOC21 (centres undefined) | inactive | inactive | inactive | – | – | – |
| C=CCc1ccc(O[C@@H]2O[C@H](CO)[C@@H](O)[C@H](O)[C@H]2O)c(O[C@@H]2O[C@H](CO)[C@@H](O)[C@H](O)[C@H]2O)c1 | inactive | inactive | inactive | – | – | – |
| Cc1nc(-c2cccnc2)sc1C(=O)Nc1ccccc1-c1cn2c(CN3CCOCC3)csc2n1 | inactive | inactive | inactive | – | – | – |
| CC1CC=C2C1CC1(O)C(=O)CC2(C)C1(C)CO (centres undefined) | inactive | inactive | inactive | – | – | – |
| CC1=C[C@@H]2[C@H]3[C@@H]4O[C@@](C)(CC[C@H]4O)[C@H]3CC(=O)[C@]23C(=O)N[C@@H](CC(C)C)[C@@H]3[C@@H]1C | inactive | inactive | inactive | – | – | – |
| COc1cccc(OC)c1-c1nc(C(=O)N[C@@H](CC(C)C)C(=O)O)cn1-c1ccnc2cc(Cl)ccc12 | inactive | inactive | inactive | – | – | – |
| CC1=CC(=O)CC(C)(C)C1/C=C/C(C)OC1OC(COC2OCC(O)C(O)C2O)C(O)C(O)C1O (centres undefined) | inactive | inactive | inactive | – | – | – |
| CC(C)=CCc1cc(O[C@@H]2O[C@H](CO[C@@H]3OC[C@](O)(CO)[C@H]3O)[C@@H](O)[C@H](O)[C@H]2O)ccc1O | inactive | inactive | inactive | – | – | – |
| C[C@H]1[C@H](C)CC[C@]2(C(=O)OC3OC(CO)C(O)C(O)C3O)CC[C@]3(C(=O)O)C(=CCC4[C@@]5(C)CC[C@H](O[C@@H]6O[C@@H](C)[C@H](OC7OC(CO)C(O)C(O)C7O)[C@@H](O)[C@H]6O)C(C)(C)C5CC[C@]43C)[C@H]12 (some centres undefined) | inactive | inactive | – | -5.72% [at 11.6 µM] | – | – |
| Oc1ccc2c(-c3c(-c4ccccn4)nn4c3CCC4)ccnc2c1 | inactive | inactive | inactive | – | – | – |
| CC1=C(CO)C2(C)CCCC(C)(C)C2C(O)C1O (centres undefined) | inactive | inactive | inactive | – | – | – |
| CC(C)C(NC(=O)c1ccc(O)cc1)C(=O)N1CCCC1C(=O)Nc1c(O)cccc1C(=O)O (centres undefined) | inactive | inactive | inactive | – | – | – |
| CC1=CC2=C(C)C(=O)[C@](C)(O)[C@H](O)C2=CO1 | inactive | inactive | inactive | – | – | – |
| C/C=C1/[C@H](O[C@@H]2O[C@H](CO)[C@@H](O)[C@H](O)[C@H]2O)OC=C(C(=O)OC)[C@H]1CC(=O)OCCc1ccc(OC(=O)C[C@@H]2C(C(=O)OC)=CO[C@@H](O[C@@H]3O[C@H](CO)[C@@H](O)[C@H](O)[C@H]3O)/C2=C/C)cc1 | inactive | inactive | – | 2.52% [at 11.6 µM] | – | – |
| C[C@@H]1C(=O)O[C@H]2[C@H]1CC[C@@]1(C)C(=O)C=C[C@@](C)(O)[C@H]21 | inactive | inactive | inactive | – | – | – |
| Cc1ccc(Nc2nnc(-c3ccc([N+](=O)[O-])cc3)o2)cc1Cl | inactive | inactive | inactive | – | – | – |
| C=C(C(=O)OC)[C@]12O[C@@](C)(CC[C@@]3(O)/C(=C\C)C(=O)O[C@]3(C)C[C@@H]1OC(=O)C(CO)CN1CCCC1C(=O)O)CC2=O (some centres undefined) | inactive | inactive | inactive | – | – | – |
| Oc1ccc(CC2NCCc3cc(O)c(O)cc32)cc1 (centres undefined) | inactive | inactive | inactive | – | – | – |
| C=C(CCO[C@@H]1O[C@H](CO)[C@@H](O)[C@H](O)[C@H]1O)C(=O)O | inactive | inactive | inactive | – | – | – |
| CC1=CC23[C@H](C=C(C(=O)O)[C@@H]2COC(=O)[C@]3(O)CO)[C@@H]1C (some centres undefined) | inactive | inactive | inactive | – | – | – |

| SMILES | Potency [1] | Potency [2] | Potency [3] | activity change, negative = inhibition [3] | outcome [3] | Potency [4] |
| --- | --- | --- | --- | --- | --- | --- |
| O=C(O)c1ccc(NC(=O)[C@H](CC2CCCC2)n2cnc(C(F)(F)F)c2)nc1 | inactive | inactive | inactive | – | – | – |
| C=C[C@@](C)(CCC=C(C)C)O[C@@H]1O[C@H](CO[C@@H]2OC[C@H](O)[C@H](O)[C@H]2O)[C@@H](O)[C@H](O)[C@H]1O | inactive | inactive | inactive | – | – | – |
| COc1cc(/C=C/C(=O)O[C@@H]2C[C@@](O)(C(=O)O)C[C@@H](O)[C@@H]2O)ccc1O | inactive | inactive | inactive | – | – | – |
| C/C=C1\[C@H](O[C@@H]2O[C@H](CO)[C@@H](O)[C@H](O)[C@H]2O)OC=C(C(=O)O)[C@H]1CC(=O)OCCc1ccc(O)cc1 | inactive | inactive | inactive | – | – | – |
| CC(NC(=O)CC(=O)O)C(=O)Nc1ccccc1C(N)=O (centres undefined) | inactive | inactive | inactive | – | – | – |
| CC1(C)CC[C@]2(C(=O)O[C@@H]3O[C@H](CO[C@@H]4O[C@H](CO[C@@H]5O[C@H](CO)[C@H](O)[C@H](O)[C@H]5O)[C@@H](O)[C@H](O)[C@H]4O)[C@@H](O)[C@H](O[C@@H]4O[C@H](CO)[C@@H](O)[C@H](O)[C@H]4O)[C@H]3O)[C@H](O)C[C@]3(C)C(=CCC4[C@@]5(C)CC[C@H](O[C@@H]6OC[C@@H](O)[C@H](O)[C@H]6O)[C@@](C)(C(=O)O)C5CC[C@]43C)[C@@H]2C1 (some centres undefined) | inactive | inactive | – | – | inactive [at 11.6 µM] | – |
| COc1ccc(N2CCN(CCCNC(=O)Cn3c(=O)c4cccn4c4c(C)ccnc43)CC2)cc1 | inactive | inactive | inactive | – | – | – |
| CC1(C)CC[C@]2(C(=O)O[C@@H]3O[C@H](CO[C@@H]4O[C@H](CO)[C@@H](O)[C@H](O)[C@H]4O)[C@@H](O)[C@H](O[C@@H]4O[C@H](CO)[C@@H](O)[C@H](O)[C@H]4O)[C@H]3O)[C@H](O)C[C@]3(C)C(=CCC4[C@@]5(C)CC[C@H](O[C@@H]6OC[C@@H](O)[C@H](O)[C@H]6O)[C@@](C)(C(=O)O)C5CC[C@]43C)[C@@H]2C1 (some centres undefined) | inactive | inactive | – | – | inactive [at 11.6 µM] | – |
| C/C=C1/[C@H](O[C@@H]2O[C@H](CO)[C@@H](O)[C@H](O)[C@H]2O)OC=C2C(=O)O[C@@H]3C[C@@H](C(C)CO)[C@H](COC(=O)C[C@H]21)[C@H]3C (some centres undefined) | inactive | inactive | inactive | – | – | – |
| CC(C)=CC[C@H]1O[C@]2(O)C([C@H]3CCC4[C@@]5(C)CC[C@H](O[C@@H]6O[C@H](CO)[C@H](O)[C@H](O[C@@H]7O[C@H](CO)[C@@H](O)[C@H](O)[C@H]7O)[C@H]6O[C@@H]6O[C@@H](C)[C@H](O)[C@@H](O)[C@H]6O)C(C)(C)C5CC[C@@]4(C)[C@]3(C)[C@H]2O)[C@@]1(C)O (some centres undefined) | inactive | inactive | – | 0.583% [at 11.6 µM] | – | – |
| C=C1C[C@@]2(O)O[C@@]3(C[C@H]2C(C)C)[C@@H](C)CC[C@@H]13 | inactive | inactive | inactive | – | – | – |
| O=C(Nc1cc(-c2ccccc2)nn1-c1ccccc1)c1ccc([N+](=O)[O-])cc1 | inactive | inactive | inactive | – | – | – |
| C/C=C/C1OC2=C(C(=O)OC2(C)O)C(O)C1O (centres undefined) | inactive | inactive | inactive | – | – | – |
| C[C@@H]1CCC2C(C)(C)[C@H](O)[C@H](O)C[C@]2(C)[C@@]12Cc1c(O)cc3c(c1O2)CN(CCCC(=O)O)C3=O (some centres undefined) | inactive | inactive | inactive | – | – | inactive |
| COc1cc2c(cc1OC)N1C(=O)C[C@@]34C=CC[N@+]5([O-])CC[C@H]2[C@H](CC3)[C@@]145 | inactive | inactive | inactive | – | – | – |
| O=C(CC1CC(c2ccc(F)cc2F)=NO1)N1CCOCC1 (centres undefined) | inactive | inactive | 2130 nM (active) | – | – | – |
| OC[C@@]1(O)CO[C@@H](OC[C@H]2O[C@@H](Oc3ccccc3)[C@H](O)[C@@H](O)[C@@H]2O)[C@@H]1O | inactive | inactive | inactive | – | – | – |
| C/C(=C\CO)CC/C=C(\C)C(=O)O[C@@H]1O[C@H](CO)[C@@H](O)[C@H](O)[C@H]1O | inactive | inactive | inactive | – | – | – |
| CC(C)CC(=O)O[C@@H]1O[C@H](CO)[C@@H](O[C@H]2O[C@H](C)[C@@H](N[C@H]3C=C(CO)[C@@H](O[C@H]4O[C@H](CO)[C@@H](O[C@H]5O[C@H](CO)[C@@H](O[C@H]6O[C@H](CO)[C@@H](O)[C@H](O)[C@H]6O)[C@H](O)[C@H]5O)[C@H](O)[C@H]4O)[C@H](O)[C@H]3O)[C@H](O)[C@H]2O)[C@H](O)[C@H]1O | inactive | inactive | – | – | inactive [at 11.6 µM] | – |
| C[C@H]1CC[C@@]2(OC1)O[C@H]1CC3C4CC[C@H]5C[C@@H](O)CC[C@]5(C)C4CC(=O)[C@]3(C)[C@H]1[C@@H]2C (some centres undefined) | inactive | inactive | inactive | – | – | inactive |
| C[C@@H]1O[C@@H](OC(=O)Cc2ccccc2)[C@H](O)[C@H](O)[C@H]1O | inactive | inactive | inactive | – | – | – |
| CC(=O)/C=C/C1(O)C(C)(C)CC(O)CC1(C)O (centres undefined) | inactive | inactive | inactive | – | – | – |
| COc1ccc(/C=C/C(=O)O[C@@H]2[C@@H](O[C@@H]3O[C@H](CO)[C@@H](O)[C@H](O)[C@H]3O)[C@@H](O)[C@H](O[C@H]3C4C=CO[C@@H](O[C@@H]5O[C@H](CO)[C@@H](O)[C@H](O)[C@H]5O)C4[C@@]4(CO)O[C@@H]34)O[C@H]2C)cc1 (some centres undefined) | inactive | inactive | – | -3.03% [at 11.6 µM] | – | – |
| CC1CCC2(C(=O)O)CCC3(C)C(=CCC4C5(C)CCC(O)C(C)(C(=O)O)C5CCC43C)C2C1(C)O (centres undefined) | inactive | inactive | inactive | – | – | – |

— PubChem BioAssay (NCATS)
